The supplement of paper PMC7156485
± gives the standard deviation of the averaged measurements.

Tests used:
Conditions in all cases: concentration: 10 µM; 24 h
[1] = system: HCC1569; assay: cell number relative to DMSO (% of DMSO); higher = more cells (less growth inhibition / toxicity)
Outline: (§1)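 HCC1569 and TDF cells (800 per well, 384-well plates, RPMI with 10% FBS) were treated with compounds at 10 µM for 24 h at 37 °C, in triplicate. Cells were fixed in 3.7% formaldehyde and stained with a rabbit anti-H1.0 antibody, an AlexaFluor 647 secondary and DAPI; six fields per well were imaged at ×10. H1.0 nuclear intensity or cell number is expressed as percent of the plate DMSO control, taking the median of replicates. HCC1569 values were smoothed for positional effects.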

[2] = system: TDF; assay: as above
Outline: as §1

[3] = system: TDF; assay: H1.0 immunofluorescence intensity relative to DMSO (% of DMSO); higher = stronger H1.0 induction, active = 120 or more
Outline: as §1

[4] = system: HCC1569; assay: H1.0 immunofluorescence intensity relative to DMSO (% of DMSO); higher = stronger H1.0 induction, active = 140 or more
Outline: as §1
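Throughout, for H1.0 immunofluorescence intensity relative to DMSO: TDF is a line of transformed human dermal fibroblasts of mesenchymal origin.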
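Throughout, for cell number relative to DMSO: TDF denotes transformed human dermal fibroblasts of mesenchymal origin.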

SMILES | cell number [1] | cell number [2] | H1.0 immunofluorescence intensity [3] | H1.0 immunofluorescence intensity [4]
CC1(C)CCC2=C(O1)c1ccccc1C(=O)C2=O [beta-Lapachone] | 59.7 ± 36 | 25.4 ± 9.7 | 114 (inactive) | 111 (inactive)
O=C1OC(=O)C2C3CCC(O3)C12 (stereo unspecified) [Norcantharidin] | 96 | 92.3 | 105 (inactive) | 103 (inactive)
COc1ccc2c(c1)CCC1C2CCC2(C)C(NCCCCCCN3C(=O)C=CC3=O)CCC12 (stereo unspecified) | 103 | 111 | 88.6 (inactive) | 103 (inactive)
CCCCCCCCCCCC=CCCCCC(=O)O [6(E)-Octadecenoic acid] | 100 | 101 | 102 (inactive) | 89.5 (inactive)
O=C1C(Cl)=C(N2C(=O)CCC2=O)C(=O)c2ccccc21 [MEK Inhibitor II] | 98.9 | 110 | 90.5 (inactive) | 121 (inactive)
Cl.Cn1c(=O)c(Oc2ccc(F)cc2F)cc2cnc(NC3CCOCC3)nc21 | 99.9 | 99.2 | 89 (inactive) | 102 (inactive)
C=C(C)C1CCC2(CO)CCC3(C)C(CCC4C5(C)CCC(O)C(C)(C)C5CCC43C)C12 (stereo unspecified) [Betulin] | 107 | 99.2 | 98.9 (inactive) | 95.6 (inactive)
CC1(C)OC2CC3C4CC(F)C5=CC(=O)C=CC5(C)C4(F)C(O)CC3(C)C2(C(=O)CO)O1 (stereo unspecified) [Fluocinolone acetonide] | 101 | 96.3 | 88.2 (inactive) | 124 (inactive)
CCCNC(C)C(=O)Nc1ccccc1C.Cl (stereo unspecified) [Prilocaine hydrochloride] | 103 | 107 | 86.9 (inactive) | 96.2 (inactive)
